Source: PubChem BioAssay (Tox21)
Results filed as inconclusive are left out. A number with no mark means an inactive call. Calls come from the whole dose curve; as a rule, active = well fitted activation curve with a large enough effect in the repeat runs; inconclusive = weak or mixed curves, or effect the other way; inactive = no such curve, though single readings can be large or run the other way.

experiment: qHTS assay to identify small molecule agonists of the estrogen related receptor signaling pathway with the pleiotropic PPARgamma coactivator (PGC) from Tox21 10K library (AID 1224842); settings: PGC/ERR reporter cell line, luciferase ONE-Glo, 18 h; series mostly up to 92.4 µM; activation: at the top concentration; note: nearly all actives have a fitted effect of over 15% in size
Source text: National Center for Advancing Translational Sciences [NCATS] NIH Chemical Genomics Center [NCGC] U.S. Environmental Protection Agency [EPA] National Institutes of Environmental Health Sciences [NIEHS] National Toxicology Program [NTP] Assay overview: Estrogen related receptors (ERRs), the first orphan nuclear receptors discovered, play an important role in the control of cellular energy metabolism. ERRs are required for high-energy production in response to the environmental challenges. The pleiotropic PPARgamma coactivator (PGC) is a major partner of ERR and a key regulator in energy homeostasis. Together they have been implicated in the etiology of metabolic disorders such as Type 2 diabetes and metabolic syndrome. ERR-alpha was also identified as an adverse marker for breast cancer progression; ERR-alpha-positive tumors have a poor prognosis. To screen and to identify environmental compounds that perturb the PGC/ERR signaling pathways could provide valuable information for potential therapeutic or preventive measures in the treatment of metabolic disease. For identifying PGC/ERR agonists, PGC/ERR cell line (provided by NTP) has been used to screen Tox21 10K library.
Assay Protocol Summary: The PGC/ERR cells were dispensed at 2,000 cells/5 ul/well in 1536-well white plates using a Multidrop dispenser. After the assay plates were incubated at a 37 C/5% CO2 incubator for 6 hours, 23 nL of compounds dissolved in DMSO, positive and negative controls or DMSO only was transferred to the assay plate by a pin tool. The plates were incubated at 37 C for 18 hours. 4 ul/well of One-Glo reagent was added into the assay plates using a Flying Reagent Dispenser. After 30-minute incubation at room temperature, the luminescence intensity in the plates was measured using a ViewLux plate reader.
% is set by controls: 0 for no effect and ±100 for the full control effect.

Row | SMILES | activation
1 | CCCCC(CC)COCCO (stereo not given) | 2.69%
2 | CCc1ccc(C=O)cc1 | 0.551%
3 | O=S(=O)(O)CCN1CCN(CCO)CC1 | -1.26%
4 | C=C(C)C(=O)OCc1ccccc1 | 0.3%
5 | CCCCCCCCCCCCCC | 3.43%
6 | CC(C)CCCCOC(=O)c1ccccc1C(=O)OCCCCC(C)C | 4.85%
7 | COc1cc(NS(=O)(=O)c2ccc(N)cc2)nc(OC)n1 | 0.997% [at 42.5 µM]
8 | CC(=O)CCCCn1c(=O)c2c(ncn2C)n(C)c1=O | 0.709% [at 42.5 µM]
9 | CCCCCCCCOS(=O)(=O)O | 0.621%
10 | CCCCCOC(=O)CCC | 3.26%
11 | O=C(O)c1cc(Cl)cc([N+](=O)[O-])c1Cl | -6.45%
12 | CCCCOCCOC(=O)COc1nc(Cl)c(Cl)cc1Cl | -1.75%
13 | COc1ccc2c(c1OC)C(=O)O[C@@H]2[C@H]1c2c(cc3c(c2OC)OCO3)CCN1C | 1.41% [at 42.5 µM]
14 | COC(=O)CCc1ccc(OCC(O)CNC(C)C)cc1 (stereo not given) | -1.11% [at 42.5 µM]
15 | O=C(OCc1ccccc1)C(=O)OCc1ccccc1 | -0.215%
16 | COc1ccc(Br)c(C)c1 | -0.722%
17 | Cc1nc2n(c(=O)c1CCN1CCC(c3noc4cc(F)ccc34)CC1)CCC[C@H]2O | -0.0623% [at 19 µM]
18 | CCCCNC1CC(C)(C)NC(C)(C)C1 | -1%
19 | CN(C)CCOCCO | -1.55%
20 | CCCOC(OCCC)OCCC | 0.0417%

Row | SMILES | activation
21 | CC(=O)/C=C/C1C(C)=CCC(C)C1(C)C (stereo not given) | -0.756%
22 | COC(=O)[C@@H]1[C@H]2C[C@H]3c4[nH]c5ccccc5c4CCN3C[C@@H]2CC[C@@H]1O | 0.324% [at 42.5 µM]
23 | CC(C(=O)O)c1ccc2c(c1)CC(=O)c1ccccc1S2 (stereo not given) | 2.89% [at 42.5 µM]
24 | CCCCCCCC/C=C\CCCCCCCC(=O)OCCCC | -2.76% [at 19 µM]
25 | COc1cc(C(=S)N2CCOCC2)cc(OC)c1OC | -0.0994% [at 42.5 µM]
26 | CC(C)=CCOC(=O)c1ccccc1 | -0.0174%
27 | BrCCCCCBr | 1.91%
28 | C=C1CC/C=C(\C)CC[C@@H]2[C@@H]1CC2(C)C | 4.53%
29 | NCCS | 1.01% [at 42.5 µM]
30 | Cc1cccc(C)c1NC(=O)c1ccccc1C(=O)O | -3.17% [at 42.5 µM]
31 | CCCC/C=C\CCCCCCCCCC=O | -3.52%
32 | C[C@@H](Oc1ccc(CNC(=O)c2cccnc2Oc2ccc3c(c2)OCO3)c(F)c1)C(=O)O | 6.19%
33 | CN1CCN(CC(=O)N2c3ccccc3C(=O)Nc3cccnc32)CC1 | 0.61% [at 8.39 µM]
34 | O=C(Nc1ccc(Cl)c(Cl)c1)C1CC1 | -3.95% [at 42.5 µM]
35 | CC(=O)Nc1ccc(S(=O)(=O)Cl)cc1 | -1.84%
36 | C=C(C)C(=O)OCCNC(C)(C)C | 1.17%
37 | CCC(C)(CCC(C)C)C(=O)O (stereo not given) | 1.72%
38 | CC(=C(CCOC(=O)C(C)C)SSC(CCOC(=O)C(C)C)=C(C)N(C=O)Cc1cnc(C)nc1N)N(C=O)Cc1cnc(C)nc1N | -0.101% [at 42.5 µM]
39 | Cc1ccsc1/C=C/C1=NCCCN1C | 1.28% [at 42.5 µM]
40 | Nc1ccc(S(=O)(=O)Nc2ccc(Cl)nn2)cc1 | -0.0026% [at 42.5 µM]
